Sampled rows, rich in hits. Any-hit rate of the full collection: about 27%.
CYP2C9 inh: blocks human cytochrome P450 2C9. P11712. CYP2C9 Supersomes, luciferin-H conversion, luminescence. inhibition, % at 5 µM. actives 20% (n = 96,000);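 active means blocking of liver enzyme CYP2C9 beyond about 50% at 5 µM, limit read from the data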
CYP2C19 act: increases human CYP2C19 enzyme activity; AID 1025; P33261; 96,000 tested, under 10 active; recombinant CYP2C19, luciferin-H EGE luminescence; stronger effect = higher value; 0 = fully inhibited enzyme, 1 = untreated enzyme; activation factor at 5 µM;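 active means activation factor of at least 2 at 5 µM in the primary screen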;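 further: 0 = wells with 2.5 mM tranylcypromine and 1 = vehicle-only wells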
CYP2C9 act: activators of human CYP2C9 | recombinant CYP2C9, luciferin-H conversion, luminescence; stronger effect = higher value; factor 1 = untreated enzyme, 0 = blocked | activation factor at 5 µM | actives 1.4% (n = 96,000) | AID 1024;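 active means activation factor of 2 or more for CYP2C9 at a 5 µM dose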;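 further: 0 = sulfaphenazole-blocked wells and 1 = vehicle-only wells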
CYP2C19 inhib: human CYP2C19 inhibition; P33261; CYP2C19 Supersomes, luciferin-H EGE luminescence, 30 min; inhibition, % at 5 µM; actives 21% (n = 96,000); AID 778;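 active means CYP2C19 inhibition above a set limit at 5 µM in the primary screen, cut at about 50% in these data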;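 further: plate controls were negative control wells for no effect and 2.5 mM tranylcypromine positive control for full effect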
Cav3 T inh: human Cav3.2 channel inhibition, primary screen. AID 449739. Cav3.2-expressing cells, Fluo-4 calcium fluorescence FDSS; stronger effect = lower value. B-score at 10 µM. actives 4% (n = 100,000). O95180;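 active means single-dose well whose peak fluorescence ratio is a statistical outlier from its plate by either plate-standardised score or position-corrected B-score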
Numbers without * were called inactive; . = no result given.

SMILES	CYP2C9 inh	CYP2C19 act	CYP2C9 act	CYP2C19 inhib	Cav3 T inh
CC(C)NC(=S)N/N=C1\CCCCC1C1CCCCC1 (stereo unspecified)	80*	0.4	0.2	63*	.
COc1ccc(NC(=O)C2CC2)cc1NS(=O)(=O)c1ccc(F)cc1	3	0.4	1	58*	0.25
Cc1cccc(Nc2nc(-c3ccc4c(c3)OCCO4)cs2)c1	86*	0.5	0.1	49	0.048
C=CCn1c(SCC2=C(C(=O)OCC)C(C)NC(=O)N2)nnc1C1CCCCC1 (stereo unspecified)	-9	0.9	1.1	13	0.3
CCN(CC(=O)Nc1ccc2c(c1)OC(F)(F)O2)Cc1nc2ccccc2c(=O)[nH]1	92*	0.1	0.1	88*	-1.6
OCc1ccccc1OCCOc1ccc(Cl)c2cccnc12	-113	0.6	2.1*	40	0.3
O=C(NCc1cccc(Br)c1)C1CC(c2ccc(C(F)(F)F)cc2)=NO1 (stereo unspecified)	.	.	.	.	-1.2
CC1=C(C(=O)OCC(C)C)C(c2ccccc2Cl)NC(=O)N1C (stereo unspecified)	84*	0	0.2	98*	-2.2
C=CCn1c(=O)c2ccccc2n2c(SCc3nc(N)nc(Nc4ccccc4C)n3)nnc12	32	0.8	0.7	20	1.4
CC1=C(C(=O)OCc2ccccc2)C(c2ccc(Cl)cc2Cl)NC(=O)N1CCCC(=O)O (stereo unspecified)	.	.	.	.	0.36
Cn1c(N)c(C(=O)CSc2ccc3c(c2)OCCO3)c(=O)n(C)c1=O	17	0.6	0.8	42	.
CCOC(=O)Cc1csc(NC(=O)c2c(-c3ccccc3)noc2C)n1	83*	0.2	0.2	82*	0.081
CCOCCCNC(=O)C(NC(=O)c1ccc(=O)[nH]c1)c1ccccc1 (stereo unspecified)	2	0.9	1	10	0.57
CNc1c([N+](=O)[O-])cnn1-c1ccccc1Cl	24	0.8	0.8	16	.
CCOCCCNC(=O)C1CCC(=O)N1CCc1ccccc1 (stereo unspecified)	8	0.9	0.9	10	0.83
Cn1cc(Cl)c(C(=O)OCC(=O)Nc2nc(-c3ccc(Br)cc3)cs2)n1	.	.	.	.	-5.9*
CC(C)NC(=O)COC(=O)c1ccccc1Oc1ccccc1	72*	0.1	0.3	87*	-0.89
Cc1cc([N+](=O)[O-])ccc1NCc1cccc2ccccc12	.	.	.	.	-0.7
Cc1c(C(=O)N2CCCC2)oc2c1-c1[nH]ncc1CC2	.	.	.	.	0.37
CCS(=O)(=O)N1CCN(C(=O)c2ccco2)CC1	-6	0.9	1.1	10	0.27
Nc1c(S(=O)(=O)c2cccs2)c2nc3ccccc3nc2n1CCc1ccccc1	58*	0.4	0.4	58*	.
CCOc1c(OC)cccc1C1CC(=O)Nc2cc(OC)c(OC)cc21 (stereo unspecified)	.	.	.	.	0.41
O=C(Nc1ccc2c(c1)OCO2)c1ccncc1	19	0.5	0.8	53*	-0.23
O=C(O)COc1ccc(-c2nnn(Cc3ccccc3F)n2)cc1	-7	1.2	1.1	-19	-0.036
O=C(c1ccccc1)c1ccc(Oc2ncccn2)cc1	21	0.4	0.8	63*	-0.43
SMILES	CYP2C9 inh	CYP2C19 act	CYP2C9 act	CYP2C19 inhib	Cav3 T inh
O=C(C1CC1)N1CCN=C1SCc1cccc(F)c1	27	0.1	0.7	90*	-0.27
Cc1c(Cl)c([N+](=O)[O-])nn1CC(=O)NC1CCCCC1	13	0.8	0.9	21	0.057
CC(C)C(=O)N1CCN(c2nc(-c3ccccc3)c3c(c2C#N)CCCC3)CC1	94*	0	0.1	98*	-5.3*
CCNc1nc(N2CCCCC2)nc(-n2nnc(C(=O)OCC)c2C)n1	18	0.8	0.8	19	-0.47
Cc1ccc(NC(=O)Cc2nnc(SCC(=O)c3ccc(Br)cc3)n2C)cc1Cl	12	1.1	0.9	-9	.
CCCCn1c(=NC(=O)c2cccnc2)c(C(=O)OCC)cc2c(=O)n3ccccc3nc21	7	1.1	0.9	-7	1.5
CC(C)N(C(=O)N1CCC(c2nc(-c3ccncc3)no2)CC1)C(C)C	28	0.3	0.7	66*	0.65
CC1(C)C(=O)OC(C(=O)c2ccc(C(C)(C)C)cc2)C(C)(C)C1=O (stereo unspecified)	40	0.9	0.6	5	-0.26
COc1ccccc1/C=C/C(=O)c1c2c(c(C)[nH]c1=O)CCCC2	-128	0.8	2.3*	23	-0.0057
O=C(Nc1ccc2c(c1)OCO2)c1ccc(Br)s1	35	0.5	0.6	54*	-0.42
CCOc1ccc(Br)cc1S(=O)(=O)Nc1ccc(N2CCOCC2)cc1	54*	0.4	0.5	64*	0.14
COc1ccc(CN(C(=O)CN2C(=O)COc3ccccc32)C2CCCC2)c(OC)c1	44	0.6	0.6	44	-0.81
O=C(NCCCn1ccnc1)c1noc2c1CCCC2	85*	0.3	0.2	69*	-0.61
CCC(=O)c1ccccc1OCCSc1nc(C)cc(=O)[nH]1	45	0.3	0.5	72*	0.19
Nc1c(O)cccc1C(=O)O	.	.	.	.	-1.7
Cc1ccc(CS(=O)(=O)c2ccccc2-c2nnc(-c3ccc(Cl)cc3)o2)cc1	91*	0.6	0.1	44	.
Cn1c(=O)c2c(nc(CN3CCc4ccccc4C3)n2Cc2cccc(Cl)c2)n(C)c1=O	32	0.8	0.7	18	-4.2*
COc1ccc(S(=O)(=O)N2CC3CCCN3c3cc(C(F)(F)F)ccc32)cc1 (stereo unspecified)	-30	0.1	1.3	92*	-3.9
O=C(COC(=O)c1ccc[nH]c1=O)NCC1CCCO1 (stereo unspecified)	.	.	.	.	0.26
O=C(C1CCC1)N1CCc2cc(S(=O)(=O)Nc3ccc4c(c3)OCCO4)ccc21	0	1	1	2	0.91
CC(=O)c1ccc(N2C(=O)C3C(C2=O)C(C(=O)c2ccc(Cl)cc2)N2CCCC32)cc1 (stereo unspecified)	14	0.8	0.9	22	-3.3
CCn1c(-c2ccsc2)nc2c1c(=O)[nH]c(=O)n2Cc1ccccc1	22	0.5	0.8	52*	0.0035
CCCCc1c(C)c2ccc(OC)c(/C(C)=N\O)c2oc1=O	34	0.7	0.7	25	.
Cc1cc(C)c(S(=O)(=O)N2CCN(C)CC2)c(C)c1	-122	0.9	2.2*	7	0.43
COC(=O)C1CCN(c2nc3ccccc3nc2C(C#N)C(=O)OCC(C)C)CC1 (stereo unspecified)	48	0.7	0.5	34	-3.4
O=C(Nc1nccs1)C1C2/C=C\CCCCC21 (stereo unspecified)	18	1	0.8	1	0.16
O=C(CN1C(=O)c2ccccc2C1=O)c1ccccc1	51*	0.7	0.5	26	1.3
